Results: PubChem BioAssay AID1159580 (chemical genetic matrix, 2015)
In all, about 5,500 compounds went through this assay and about 2,000 (36%) were called active. Inconclusive results (about 18%) are left out. No stated cut-off is given here; in the data, active means normalized growth mostly below about 0.91 (no sharp cut-off); inconclusive means no clear call, values can overlap the other calls; inactive means mostly above about 0.92. This is one part of the list.

Assay: chemical genetic growth profiling, strain panel (AID 1159580);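 further: tested at 20 µM; growth read once vehicle control cultures reached saturation at 30 °C; 1 = growth at the plate median or of vehicle wells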
Conditions: growth OD

Measured: normalized growth

CCc1cc(C(N)=S)ccn1
inactive: S. cerevisiae deletion strains, locus YJR066W, strain TOR1, stronger effect = lower value 1 | S. cerevisiae deletion strains, locus YKL009W, strain mrt4, stronger effect = lower value 0.966 | S. cerevisiae deletion strains, locus YKL068W, stronger effect = lower value 0.975 | S. cerevisiae deletion strains, locus YKL085W, strain MDH1 (second series), stronger effect = lower value 0.964 | S. cerevisiae deletion strains, locus YKL085W, strain MDH1, stronger effect = lower value 0.964 | S. cerevisiae deletion strains, locus YKL160W, strain elf1, stronger effect = lower value 1.05 | S. cerevisiae deletion strains, locus YKL190W, strain CNB1, stronger effect = lower value 0.991 | S. cerevisiae deletion strains, locus YKR001C, strain vps1, stronger effect = lower value 0.955 | S. cerevisiae deletion strains, locus YKR026C, strain gcn3, stronger effect = lower value 1 | S. cerevisiae deletion strains, locus YKR091W, strain srl3, stronger effect = lower value 1.01 | S. cerevisiae deletion strains, locus YLL001W, strain dnm1, stronger effect = lower value 1.04 | S. cerevisiae deletion strains, locus YLL026W, stronger effect = lower value 1 | S. cerevisiae deletion strains, locus YLL041C, strain sdh2, stronger effect = lower value 1 | S. cerevisiae deletion strains, locus YLR027C, strain aat2, stronger effect = lower value 0.987 | S. cerevisiae deletion strains, locus YLR039C, strain RIC1, stronger effect = lower value 0.939 | S. cerevisiae deletion strains, locus YLR058C, strain SHM2, stronger effect = lower value 0.978 | S. cerevisiae deletion strains, locus YLR102C, strain apc9, stronger effect = lower value 0.994 | S. cerevisiae deletion strains, locus YLR113W, strain HOG1, stronger effect = lower value 1.04 | S. cerevisiae deletion strains, locus YLR221C, strain rsa3, stronger effect = lower value 1.02 | S. cerevisiae deletion strains, locus YLR258W, strain gsy2, stronger effect = lower value 1 | S. cerevisiae deletion strains, locus YLR262C, strain YPT6 (second series), stronger effect = lower value 1.04 | S. cerevisiae deletion strains, locus YLR262C, strain YPT6, stronger effect = lower value 0.937 | S. cerevisiae deletion strains, locus YLR268W, strain sec22, stronger effect = lower value 0.977 | S. cerevisiae deletion strains, locus YLR320W, strain mms22, stronger effect = lower value 1.04 | S. cerevisiae deletion strains, locus YLR330W, strain CHS5, stronger effect = lower value 0.984 | S. cerevisiae deletion strains, locus YLR342W, strain FKS1 (second series), stronger effect = lower value 1.03 | S. cerevisiae deletion strains, locus YLR342W, strain FKS1, stronger effect = lower value 1.01 | S. cerevisiae deletion strains, locus YLR357W, strain rsc2, stronger effect = lower value 0.99 | S. cerevisiae deletion strains, locus YLR370C, strain arc18, stronger effect = lower value 1 | S. cerevisiae deletion strains, locus YLR371W, strain rom2, stronger effect = lower value 0.991 | S. cerevisiae deletion strains, locus YLR384C, strain iki3, stronger effect = lower value 1 | S. cerevisiae deletion strains, locus YLR418C, strain cdc73, stronger effect = lower value 0.999 | S. cerevisiae deletion strains, locus YML016C, strain PPZ1, stronger effect = lower value 0.99 | S. cerevisiae deletion strains, locus YML032C, strain rad52, stronger effect = lower value 0.973 | S. cerevisiae deletion strains, locus YML120C, strain ndi1, stronger effect = lower value 1.02 | S. cerevisiae deletion strains, locus YML124C, strain tub3, stronger effect = lower value 0.987 | S. cerevisiae deletion strains, locus YMR058W, strain fet3, stronger effect = lower value 1.01 | S. cerevisiae deletion strains, locus YMR078C, strain ctf18, stronger effect = lower value 0.978 | S. cerevisiae deletion strains, locus YMR125W, strain sto1, stronger effect = lower value 1 | S. cerevisiae deletion strains, locus YMR129W, stronger effect = lower value 0.996 | S. cerevisiae deletion strains, locus YMR205C, strain PFK2, stronger effect = lower value 1.07 | S. cerevisiae deletion strains, locus YMR223W, strain ubp8, stronger effect = lower value 1.03 | S. cerevisiae deletion strains, locus YMR231W, strain pep5, stronger effect = lower value 1 | S. cerevisiae deletion strains, locus YMR263W, strain SAP30, stronger effect = lower value 0.982 | S. cerevisiae deletion strains, locus YMR307W, strain GAS1, stronger effect = lower value 1.06 | S. cerevisiae deletion strains, locus YNL067W, strain RPL9B, stronger effect = lower value 0.954 | S. cerevisiae deletion strains, locus YNL071W, strain lat1, stronger effect = lower value 1.01 | S. cerevisiae deletion strains, locus YNL128W, strain TEP1, stronger effect = lower value 0.985 | S. cerevisiae deletion strains, locus YNL183C, strain NPR1, stronger effect = lower value 0.999 | S. cerevisiae deletion strains, locus YNL209W, strain ssb2, stronger effect = lower value 1.01 | S. cerevisiae deletion strains, locus YNL233W, strain BNI4, stronger effect = lower value 0.963 | S. cerevisiae deletion strains, locus YNL248C, strain rpa49, stronger effect = lower value 1 | S. cerevisiae deletion strains, locus YNL250W, strain rad50, stronger effect = lower value 0.964 | S. cerevisiae deletion strains, locus YNL271C, strain bni1, stronger effect = lower value 0.971 | S. cerevisiae deletion strains, locus YNL298W, strain CLA4, stronger effect = lower value 0.978 | S. cerevisiae deletion strains, locus YNL307C, strain MCK1, stronger effect = lower value 0.985 | S. cerevisiae deletion strains, locus YNL322C, strain KRE1 (second series), stronger effect = lower value 1.03 | S. cerevisiae deletion strains, locus YNR049C, strain mso1, stronger effect = lower value 1 | S. cerevisiae deletion strains, locus YNR052C, strain pop2, stronger effect = lower value 0.993 | S. cerevisiae deletion strains, locus YOL006C, strain TOP1, stronger effect = lower value 0.995 | S. cerevisiae deletion strains, locus YOL012C, strain htz1 1.05 | S. cerevisiae deletion strains, locus YOL147C, strain pex11, stronger effect = lower value 0.988 | S. cerevisiae deletion strains, locus YOR001W, strain rrp6, stronger effect = lower value 0.965 | S. cerevisiae deletion strains, locus YOR061W, strain CKA2, stronger effect = lower value 0.96 | S. cerevisiae deletion strains, locus YOR069W, strain VPS5, stronger effect = lower value 0.998 | S. cerevisiae deletion strains, locus YOR070C, strain gyp1, stronger effect = lower value 1.01 | S. cerevisiae deletion strains, locus YOR080W, strain dia2, stronger effect = lower value 0.998 | S. cerevisiae deletion strains, locus YOR083W, strain WHI5, stronger effect = lower value 1.05 | S. cerevisiae deletion strains, locus YOR106W, strain vam3, stronger effect = lower value 1.06 | S. cerevisiae deletion strains, locus YOR136W, strain idh2, stronger effect = lower value 0.984 | S. cerevisiae deletion strains, locus YOR144C, strain elg1, stronger effect = lower value 0.985 | S. cerevisiae deletion strains, locus YOR184W, strain ser1, stronger effect = lower value 1.01 | S. cerevisiae deletion strains, locus YOR231W, strain MKK1, stronger effect = lower value 1.07 | S. cerevisiae deletion strains, locus YOR265W, strain rbl2, stronger effect = lower value 1.03 | S. cerevisiae deletion strains, locus YOR270C, strain vph1, stronger effect = lower value 1.03 | S. cerevisiae deletion strains, locus YOR290C, strain snf2, stronger effect = lower value 1.01 | S. cerevisiae deletion strains, locus YOR316C, strain cot1, stronger effect = lower value 0.981 | S. cerevisiae deletion strains, locus YPL051W, strain arl3, stronger effect = lower value 0.998 | S. cerevisiae deletion strains, locus YPL078C, strain atp4, stronger effect = lower value 1.01 | S. cerevisiae deletion strains, locus YPL106C, strain sse1, stronger effect = lower value 1.02 | S. cerevisiae deletion strains, locus YPL240C, strain hsp82, stronger effect = lower value 0.982 | S. cerevisiae deletion strains, locus YPL256C, strain CLN2, stronger effect = lower value 1.15 | S. cerevisiae deletion strains, locus YPR119W, strain clb2, stronger effect = lower value 0.986 | S. cerevisiae deletion strains, locus YPR141C, strain kar3, stronger effect = lower value 0.974 | S. cerevisiae deletion strains, locus YPR163C, strain tif3, stronger effect = lower value 0.986 | S. cerevisiae deletion strains, locus YPR167C, strain met16, stronger effect = lower value 0.989 | S. cerevisiae deletion strains, strain wtn01, stronger effect = lower value 0.995 | S. cerevisiae strains, strain wild type, stronger effect = lower value 0.986
